In the library only some 12% were active in any assay of this set; here they are far more common.
SARS PLpro yeast: blocks SARS-CoV papain-like protease in a yeast assay | S. cerevisiae expressing SARS-CoV PLpro, growth rescue | Potency, µM (top dose mostly 32.9 µM), for inactives: at the highest dose activity, positive = growth rescue, usual class: activators | 330,000 tested, 0.19% active | AID 485353; calls by dose curve; also: 0% is about no effect; nearly all actives have a fitted effect of over 55% in size
AMA1-RON2 inh: inhibitors of Plasmodium falciparum AMA1-RON2 interaction | AlphaScreen AMA1-biotinylated RON2 peptide binding | Potency, µM (top dose mostly 58.2 µM), for inactives: at the top dose activity change, negative = inhibition, hits mostly inhibitors | 360,000 tested, 0.2% active | AID 720542;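 also: 0% = vehicle wells and -100% = peptide control; nearly all actives have a fitted effect of over 45% in size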
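AMA1 (3D7) with his tag at 25 nM final met compounds first, then biotinylated RON2 peptide at 25 nM; detection used donor plus acceptor beads, 10 µg/mL apiece, read by AlphaScreen after 30 min at room temperature.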
Pf growth 96h: P. falciparum growth inhibition at 96 hour, primary screen for plastid delayed-death inhibitors. 320,000 tested, 6.9% active. P. falciparum luciferase reporter growth, 96 h. Potency, µM (highest dose often 28.7 µM), inactives show top-dose activity change, negative = inhibition, most hits filed as inhibitors; also: % is scaled to controls: 0 for no effect and ±100 for the full control effect
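P. falciparum expressing integrated firefly luciferase grown in erythrocytes (2% hematocrit, 0.05% parasitemia final) with compounds for 96 hours at 37 C, 5% CO2. Growth inhibition read as loss of luminescence after adding luciferase detection reagent.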
HCV inhibitor: inhibitors of hepatitis C virus infection; 340,000 tested, 3.4% active; Potency, µM (highest dose often 41.8 µM), for the others: at the top dose activity change, negative = inhibition, actives largely listed as inhibitors; Huh7.5.1 HCVcc-Cre infection, luciferase reporter, 44 h; AID 651820; also: % is scaled to controls: 0 for no effect and ±100 for the full control effect
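After 44 h co-culture of compound, cells and HCVcc-Cre (~0.5 moi), substrate is added for 15 min at room temperature and luciferase measured over 15 sec. Cells were seeded at 1,000/well and pre-cultured 4 h.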
NS1 function inh: blocks influenza NS1 protein function. Potency, µM (series often up to 46.1 µM), for the others: at the highest dose activity, positive = more growth. 270,000 tested, 0.4% active. AID 2326; calls by dose curve; also: actives are rising curves; nearly all actives have a fitted effect of over 50% in size
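S. cerevisiae expressing influenza A NS1, grown in glucose, washed, then diluted 1:100 into pH 6.0 -URA galactose medium with 23 nl compound. Growth recovery read as OD600; NS1-free strain serves as control.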
Pf growth 48h: inhibits P. falciparum growth in the first generation, 48 h; Potency, µM (doses to about 28.7 µM), for inactives: at the highest dose activity change, negative = inhibition, usual class: inhibitors; 310,000 tested, 5.9% active; P. falciparum luciferase growth in erythrocytes, 48 h; also: % is scaled to controls: 0 for no effect and ±100 for the full control effect
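Luminescence readout; reporter = integrated firefly luciferase in P. falciparum. RBC culture at 2% hematocrit, 0.1% parasitemia final, 37 C/5% CO2; decreased signal taken as growth inhibition.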
Active calls of the source: *; ? = inconclusive; . = not tested or not shown; [ ] = remark or other dose. Unless noted, calls follow the shape of the dose curve; as a rule, active = well fitted curve in the direction sought with a large enough effect; inconclusive = small, poorly fitted or top-dose-only effect, or another doubt; inactive = no such curve, though single readings can be large; an effect the other way counts as inactive or inconclusive. Potency is read from the fitted curve at half-maximal effect.

SMILES | SARS PLpro yeast | AMA1-RON2 inh | Pf growth 96h | HCV inhibitor | NS1 function inh | Pf growth 48h
COC(=O)C1CN(Cc2ccccc2)C(=O)C1=O (centres undefined) | . | 4% | . | 2% | . | .
Cc1noc(C)c1S(=O)(=O)Nc1ccc2c(c1)C(=O)N([C@H](C)CO)C[C@H](C)[C@@H](CN(C)C(=O)Nc1ccccc1)O2 | 2% | -3% | . | 10% | . | .
Fc1ccc(NC(=S)NNc2ncc(C(F)(F)F)cc2Cl)c(F)c1 | -3% | 6% | 10µM* | 22µM* | -53% | 9.3µM*
Nc1ncc2c(n1)-c1ccccc1CC2 | -5% | -2% | 39% | 3% | -1% | 3.7µM*
Cc1nc2ccccn2c1C(=O)OCC#N | -1% | -3% | 51% | 2% | -1% | 6%
COc1c(C(CC(C)C)OC(C)=O)ccc2c1C(=O)OCc1cc(C)cc(O)c1O2 (centres undefined) | -11% | -14% | 108% | 2.5µM* | -96% | 8.3µM*
CSCCCc1cn([C@@H](CO)C(=O)NCCCCCCCCCCC(=O)N2CCNCC2)nn1 | 3% | -2% | -77% | 4% | . | 15µM*
CCC(=O)c1ccc(N2CCN(C(=O)c3ccc(F)cc3)CC2)c(F)c1 | -1% | 1% | 16% | ? | -3% | -5%
Cc1nc2cc(-c3ccc(Br)cc3)[nH]n2c(=O)c1Cl | -6% | 1% | 9.3µM* | 9% | 15% | ?
CC1CCCN(c2nc(-c3cccnc3)nc3scc(-c4ccccc4)c23)C1 (centres undefined) | -19% | -12% | ? | ? | -32% | -29%
CC1CCCCC1NC(=O)COC(=O)c1ccc2c(c1Cl)C(=O)c1ccccc1C2=O (centres undefined) | 9% | -8% | 13% | 25µM* | -2% | -4%
COc1ccccc1N(C)S(=O)(=O)c1ccc(Cl)c(C(=O)Nc2cccc(C)n2)c1 | -7% | -10% | 2.3µM* | ? | . | 2.1µM*
CC1CCN(c2nc(-c3cccnc3)nc3scc(-c4ccccc4)c23)CC1 | 7% | 2% | ? | 22µM* | 11% | -4%
Cc1cccc(CN2CCN(C(=O)CCl)CC2)c1 | -11% | 27% | 0.074µM* | ? | 8% | 1.2µM*
Cc1cc(C)cc(OCC(O)CN2CCC(CN3C(=O)c4cccc5cccc(c45)C3=O)CC2)c1 (centres undefined) | 8% | -14% | 30% | 2.2µM* | 20% | 10%
Nc1nc(SCc2ccc(Cl)c(Cl)c2)n[nH]1 | 0% | -9% | ? | -12% | -38% | -13%
CC(=O)c1sc(NC(=O)CCS(=O)(=O)c2ccc(F)cc2)nc1C | . | 0% | . | . | . | .
COc1ccc(CCN2C(=O)c3ccccc3C2c2nnnn2C(C)C)cc1OC (centres undefined) | . | 2% | . | . | . | .
CN(CC(=O)Nc1cccc(F)c1)C(=O)c1ccc(C(=O)c2ccccc2)cc1 | 1% | -22% | 9.3µM* | ? | . | ?
COc1ccc(O)c(C(=O)c2cnc3c(c2)c(C)nn3C)c1 | -12% | -12% | ? | -3% | -24% | ?
Cc1ccc(C)c(C(=O)C(C)OC(=O)CN2C(=O)NC3(CC(C)CC(C)(C)C3)C2=O)c1 (centres undefined) | 2% | -7% | -13% | 26% | 26% | 0%
O=C(/C=C/c1ccc(OCCCF)cc1)Nc1ccnc(-c2cccnc2)n1 | 0% | -13% | ? | ? | . | 10µM*
COc1ccc(NC(=S)NCCCCCC(=O)C[N+](=O)[O-])cc1 | -1% | 1% | ? | 0% | . | ?
COc1ccc(CCN(C)CC(O)COc2c(C)ccc(C)c2C)cc1OC (centres undefined) | 1% | 18% | ? | ? | 5% | 15µM*
COC(=O)CN1C(=O)N/C(=C/c2ccc(C)o2)C1=O | 1% | 3% | 10µM* | -2% | . | -1%
Cc1c(OCC(=O)NCCCn2ccnc2)ccc2c3c(c(=O)oc12)CCC3 | -1% | -2% | ? | -8% | 2% | -11%
CCOc1ccc(Cl)cc1/C=N/O | 12% | 2% | 17% | ? | -61% | 18%

Compound activity (PubChem)
